# Measurements from PMC7862700, “An all-to-all approach to the identification of sequence-specific readers for epigenetic DNA modifications on cytosine”.
# Key:
# Test in all cases: DAPPL (digital affinity profiling via proximity ligation, sequencing); 10 mM Tris-HCl pH 7.5, 50 mM NaCl, 1 mM DTT, 4% glycerol, room temperature, 30 min; GST-TFs on glutathione beads, 16-mer random dsDNA library, 0.1% formaldehyde crosslink after washing; high values mean tight binding
# Details in all cases: protein: recombinant; tags: N-terminal GST; dsDNA, one strand shown
# FLI1 = biological target: T1, FLI1 (Homo sapiens, UniProt Q01543 1-452)
# T1 sequence: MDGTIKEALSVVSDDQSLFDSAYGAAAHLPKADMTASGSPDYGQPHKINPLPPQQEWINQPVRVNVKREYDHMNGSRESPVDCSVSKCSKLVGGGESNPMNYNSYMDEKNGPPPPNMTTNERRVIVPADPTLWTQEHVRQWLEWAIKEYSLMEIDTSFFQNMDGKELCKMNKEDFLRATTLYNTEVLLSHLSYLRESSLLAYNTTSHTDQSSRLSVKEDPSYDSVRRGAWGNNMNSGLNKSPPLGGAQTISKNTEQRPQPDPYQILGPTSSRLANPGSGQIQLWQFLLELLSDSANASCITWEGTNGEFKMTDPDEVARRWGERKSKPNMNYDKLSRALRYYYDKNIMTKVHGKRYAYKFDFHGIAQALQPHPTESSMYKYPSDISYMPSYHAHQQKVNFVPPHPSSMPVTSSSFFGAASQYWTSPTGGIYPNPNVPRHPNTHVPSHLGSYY
# Method in brief: (§1)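 Binding signal is defined as a hexamer's read frequency for one factor over its frequency for the tag-only sample. To obtain reads, GST-fused human transcription factors were expressed in yeast, captured on glutathione beads, barcoded with DNA and pooled with that sample. Pools met 200 nmole of a 16-mer random double-stranded DNA library in Tris/NaCl/DTT/glycerol buffer for 30 min at room temperature before washing, 0.1% formaldehyde crosslinking, proximity ligation (BsaI/T4 ligase, 1 h, 37 °C), PCR and Illumina NextSeq500 sequencing.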
# ELK1 = biological target: T2, ELK1 (Homo sapiens, UniProt P19419 1-428)
# T2 sequence: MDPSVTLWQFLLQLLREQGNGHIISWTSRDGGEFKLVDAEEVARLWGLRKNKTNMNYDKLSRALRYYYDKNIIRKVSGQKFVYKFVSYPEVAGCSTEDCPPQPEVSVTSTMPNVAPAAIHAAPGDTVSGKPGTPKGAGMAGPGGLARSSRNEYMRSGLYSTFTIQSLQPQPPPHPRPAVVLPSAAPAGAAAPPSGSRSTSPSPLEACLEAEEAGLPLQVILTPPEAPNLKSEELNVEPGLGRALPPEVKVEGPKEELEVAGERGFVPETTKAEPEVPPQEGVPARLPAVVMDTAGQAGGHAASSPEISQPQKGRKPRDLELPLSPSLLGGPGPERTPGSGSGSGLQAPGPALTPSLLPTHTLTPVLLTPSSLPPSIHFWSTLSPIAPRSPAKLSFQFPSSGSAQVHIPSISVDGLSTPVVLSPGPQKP
# Method in brief: as §1
# GABPA = biological target: T3, GABPA (Homo sapiens, UniProt Q06546 1-454)
# T3 sequence: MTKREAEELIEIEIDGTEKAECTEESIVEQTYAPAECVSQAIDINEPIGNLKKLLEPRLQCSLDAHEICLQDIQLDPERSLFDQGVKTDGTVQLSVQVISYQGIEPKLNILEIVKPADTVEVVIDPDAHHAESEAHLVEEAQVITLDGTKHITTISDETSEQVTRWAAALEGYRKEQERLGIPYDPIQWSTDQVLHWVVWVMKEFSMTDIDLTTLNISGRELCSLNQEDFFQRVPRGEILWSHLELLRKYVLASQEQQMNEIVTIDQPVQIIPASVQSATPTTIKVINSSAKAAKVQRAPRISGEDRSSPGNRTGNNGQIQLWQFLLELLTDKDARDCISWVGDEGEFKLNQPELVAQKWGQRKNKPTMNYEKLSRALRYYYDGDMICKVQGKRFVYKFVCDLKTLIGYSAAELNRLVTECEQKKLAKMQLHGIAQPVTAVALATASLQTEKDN
# Method in brief: as §1
# ERG = biological target: T4, ERG (Homo sapiens, UniProt P11308 1-479)
# T4 sequence: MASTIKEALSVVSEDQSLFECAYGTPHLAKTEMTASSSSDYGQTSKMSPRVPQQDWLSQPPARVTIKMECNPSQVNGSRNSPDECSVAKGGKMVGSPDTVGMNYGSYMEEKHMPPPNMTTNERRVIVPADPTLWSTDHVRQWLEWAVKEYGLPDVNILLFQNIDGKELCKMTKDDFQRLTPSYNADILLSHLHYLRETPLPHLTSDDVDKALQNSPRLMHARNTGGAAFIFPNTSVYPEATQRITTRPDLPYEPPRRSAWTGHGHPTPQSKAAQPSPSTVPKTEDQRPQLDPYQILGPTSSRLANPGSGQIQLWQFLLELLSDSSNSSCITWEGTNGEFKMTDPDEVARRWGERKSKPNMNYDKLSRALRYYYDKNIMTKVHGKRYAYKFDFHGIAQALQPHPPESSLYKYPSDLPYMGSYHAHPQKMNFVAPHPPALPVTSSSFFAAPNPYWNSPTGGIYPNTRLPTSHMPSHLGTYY
# Method in brief: as §1
# ELF1 = ELF1 (Homo sapiens, UniProt P32519 1-619)
# Method in brief: as §1
# EHF = biological target: T5, EHF (Homo sapiens, UniProt Q9NZC4 1-300)
# T5 sequence: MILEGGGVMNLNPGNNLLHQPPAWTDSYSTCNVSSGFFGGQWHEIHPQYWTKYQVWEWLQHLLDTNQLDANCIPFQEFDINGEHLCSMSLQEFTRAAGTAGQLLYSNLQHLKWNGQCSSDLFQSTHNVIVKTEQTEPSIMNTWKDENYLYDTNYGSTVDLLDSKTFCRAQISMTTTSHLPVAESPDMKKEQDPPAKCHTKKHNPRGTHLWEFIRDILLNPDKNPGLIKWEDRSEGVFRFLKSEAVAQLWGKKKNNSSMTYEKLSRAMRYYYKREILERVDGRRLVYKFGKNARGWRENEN
# Method in brief: as §1
# SPI1 = SPI1 (Homo sapiens, UniProt P17947 1-270)
# Method in brief: as §1
# SPIB = SPIB (Homo sapiens, UniProt Q01892 1-262)
# Method in brief: as §1
# ELK3 = biological target: T6, ELK3 (Homo sapiens, UniProt P41970 1-407)
# T6 sequence: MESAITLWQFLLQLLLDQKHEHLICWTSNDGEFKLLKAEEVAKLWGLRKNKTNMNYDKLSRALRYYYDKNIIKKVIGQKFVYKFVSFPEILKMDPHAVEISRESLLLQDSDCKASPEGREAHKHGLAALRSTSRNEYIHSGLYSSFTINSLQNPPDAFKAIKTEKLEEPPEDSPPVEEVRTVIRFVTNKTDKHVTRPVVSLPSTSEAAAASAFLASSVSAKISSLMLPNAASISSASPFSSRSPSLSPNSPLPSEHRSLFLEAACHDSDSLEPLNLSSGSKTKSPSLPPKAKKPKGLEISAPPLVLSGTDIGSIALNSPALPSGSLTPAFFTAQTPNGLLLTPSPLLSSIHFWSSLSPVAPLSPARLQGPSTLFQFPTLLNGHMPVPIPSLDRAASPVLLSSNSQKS
# Method in brief: as §1
# ELF1, sequence (P32519 whole entry): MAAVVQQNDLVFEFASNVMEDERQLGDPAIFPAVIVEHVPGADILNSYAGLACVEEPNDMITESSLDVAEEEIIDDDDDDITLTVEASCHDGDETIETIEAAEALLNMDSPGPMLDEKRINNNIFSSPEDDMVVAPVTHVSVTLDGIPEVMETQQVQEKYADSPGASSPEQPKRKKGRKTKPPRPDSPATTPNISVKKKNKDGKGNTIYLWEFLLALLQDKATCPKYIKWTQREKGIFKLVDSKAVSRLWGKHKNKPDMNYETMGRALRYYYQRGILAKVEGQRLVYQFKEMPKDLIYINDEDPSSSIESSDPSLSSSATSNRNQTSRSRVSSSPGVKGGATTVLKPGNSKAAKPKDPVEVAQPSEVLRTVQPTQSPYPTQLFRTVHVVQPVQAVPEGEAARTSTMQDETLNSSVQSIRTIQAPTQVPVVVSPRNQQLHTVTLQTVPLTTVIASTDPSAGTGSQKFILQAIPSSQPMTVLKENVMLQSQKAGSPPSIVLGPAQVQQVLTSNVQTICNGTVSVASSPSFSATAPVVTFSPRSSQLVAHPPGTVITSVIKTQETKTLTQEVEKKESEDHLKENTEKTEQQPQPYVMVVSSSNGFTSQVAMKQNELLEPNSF
# SPIB, sequence (Q01892 whole entry): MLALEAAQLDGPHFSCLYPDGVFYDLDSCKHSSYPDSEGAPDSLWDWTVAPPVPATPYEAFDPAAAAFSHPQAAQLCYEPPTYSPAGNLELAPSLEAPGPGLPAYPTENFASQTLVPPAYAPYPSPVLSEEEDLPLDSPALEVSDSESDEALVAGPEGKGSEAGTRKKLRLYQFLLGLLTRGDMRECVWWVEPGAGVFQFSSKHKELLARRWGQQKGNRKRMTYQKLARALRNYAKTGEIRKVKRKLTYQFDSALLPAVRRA
Sequence,binding signal (FLI1),binding signal (ELK1),binding signal (GABPA),binding signal (ERG),binding signal (ELF1),binding signal (EHF),binding signal (SPI1),binding signal (SPIB),binding signal (ELK3)
CCATCC,"1.24 fold enrichment (6-mer frequency, TF over GST control)","1.28 fold enrichment (6-mer frequency, TF over GST control)","1.23 fold enrichment (6-mer frequency, TF over GST control)","1.32 fold enrichment (6-mer frequency, TF over GST control)","1.27 fold enrichment (6-mer frequency, TF over GST control)","1.27 fold enrichment (6-mer frequency, TF over GST control)","1.31 fold enrichment (6-mer frequency, TF over GST control)","1.3 fold enrichment (6-mer frequency, TF over GST control)","1.41 fold enrichment (6-mer frequency, TF over GST control)"
TGCGAA,"1.21 fold enrichment (6-mer frequency, TF over GST control)","1.2 fold enrichment (6-mer frequency, TF over GST control)","1.07 fold enrichment (6-mer frequency, TF over GST control)","1.16 fold enrichment (6-mer frequency, TF over GST control)","1.23 fold enrichment (6-mer frequency, TF over GST control)","1.18 fold enrichment (6-mer frequency, TF over GST control)","1.26 fold enrichment (6-mer frequency, TF over GST control)","1.22 fold enrichment (6-mer frequency, TF over GST control)","1.07 fold enrichment (6-mer frequency, TF over GST control)"
CATGCC,"1.18 fold enrichment (6-mer frequency, TF over GST control)","1.17 fold enrichment (6-mer frequency, TF over GST control)","1.09 fold enrichment (6-mer frequency, TF over GST control)","1.1 fold enrichment (6-mer frequency, TF over GST control)","1.16 fold enrichment (6-mer frequency, TF over GST control)","1.16 fold enrichment (6-mer frequency, TF over GST control)","1.09 fold enrichment (6-mer frequency, TF over GST control)","1.11 fold enrichment (6-mer frequency, TF over GST control)","1.06 fold enrichment (6-mer frequency, TF over GST control)"
TGTACT,"1.28 fold enrichment (6-mer frequency, TF over GST control)","1.44 fold enrichment (6-mer frequency, TF over GST control)","1.24 fold enrichment (6-mer frequency, TF over GST control)","1.24 fold enrichment (6-mer frequency, TF over GST control)","1.35 fold enrichment (6-mer frequency, TF over GST control)","1.3 fold enrichment (6-mer frequency, TF over GST control)","1.25 fold enrichment (6-mer frequency, TF over GST control)","1.21 fold enrichment (6-mer frequency, TF over GST control)","1.35 fold enrichment (6-mer frequency, TF over GST control)"
